Hits are enriched below; roughly 3.1% of the tested compounds scored in any of these assays.
Pin1 inh: blocks the human prolyl isomerase Pin1; AID 504891; Q13526; 0.009% of 390,000 active; Pin1 FP peptide displacement, HiFluor488, 10 min; Potency, µM (series often up to 115 µM), actives largely listed as inhibitors; active = well fitted inhibition curve with a large enough effect in the polarisation, with a control signal flat, not every such curve was filed as active; inconclusive = small, poorly fitted or top-dose-only effect, or effect the other way, or a change in a side signal; inactive = no such curve, though single readings can be large or run the other way; the % refers to the polarisation
PLK1 PBD inh: PLK1 (human) polo-box domain binding inhibition; P53350; Plk1 PBD binding of FITC phosphopeptide, fluorescence polarization; Potency, µM, usual class: inhibitors; 2.8% of 360,000 active; also: series mostly up to about 57 µM; nearly all actives have a fitted effect of over 65% in size
ASM inhibitor: inhibitors of human secretory acid sphingomyelinase | P17405 | placental ASM, HMU-PC fluorogenic substrate, 60 min | Potency, µM (highest dose often 57.5 µM), most hits filed as inhibitors | 0.006% of 340,000 active | AID 504937
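Steps: dispense placental human ASM, pin compound, wait 10 min at room temperature, add HMU-PC0 substrate at 9 uM final, incubate 60 min at 37 °C, add stop solution raising pH to 10, read fluorescence.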
Tb PFK block: blocks T. brucei phosphofructokinase; O15648; T. brucei PFK, ADP-Glo luminescence; Potency, µM (highest dose often 57.5 µM), actives largely listed as inhibitors; 0.17% of 330,000 active; AID 485367; also: nearly all actives have a fitted effect of over 60% in size
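In TEA buffer at pH 8.0 with 5 mM MgCl2, enzyme (1.25 nM) converted F6P (0.5 mM) and ATP (0.1 mM) for 45 min at room temperature. ADP product was read by luciferase luminescence.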
TDP1 inh: TDP1 (human) enzyme inhibition; Q9NUW8; recombinant TDP1, AlphaScreen DNA substrate cleavage; Potency, µM (highest dose often 130 µM), hits mostly inhibitors; 0.28% of 350,000 active; also: nearly all actives have a fitted effect of over 40% in size
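Signal: AlphaScreen proximity between streptavidin donor and anti-FITC acceptor beads on intact substrate. Reaction: Tdp1 1 nM, substrate 15 nM final, 5 min RT after 15 min compound preincubation.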
VDR inhibitor: blocks the human vitamin D receptor | VDR-SRC2-3 peptide fluorescence polarization, 2 h | P11473 | Potency, µM, hits mostly inhibitors | 0.93% of 400,000 active
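Measured by FP: displacement of SRC2-3 coactivator peptide from VDR by library compounds, following a two-hour ambient incubation.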
TbPYK confirm: confirmation of Trypanosoma brucei pyruvate kinase inhibitors | recombinant TbPYK, Kinase-Glo ATP luminescence | 67% of 890 active | Potency, µM (highest dose often 76.9 µM), usual class: inhibitors | shares compounds with PLK1 PBD inh; also: nearly all actives have a fitted effect of over 70% in size
TbPYK orthogonal: inhibits T. brucei pyruvate kinase in orthogonal ADP-Glo assay | shares compounds with PLK1 PBD inh | recombinant TbPYK, ADP-Glo luminescence, 60 min | Potency, µM (series often up to 76.9 µM), hits mostly inhibitors | 62% of 890 active | AID 720584; also: nearly all actives have a fitted effect of over 75% in size
Large screens that a line does not name were inactive (follow-up assays come after a bar, where shown). Unless noted, calls follow the shape of the dose curve; as a rule, active = well fitted curve in the direction sought with a large enough effect; inconclusive = small, poorly fitted or top-dose-only effect, or another doubt; inactive = no such curve, though single readings can be large; an effect the other way counts as inactive or inconclusive.

Cn1c(O)c(/C=C2\C=c3ccccc3=NC2=O)c(=O)n(C)c1=O	PLK1 PBD inh inconclusive, VDR inhibitor 79µM (no result: TDP1 inh) | TbPYK confirm inconclusive | TbPYK orthogonal inactive
C/C(=C\[C@@H](N)C(=O)O)CP(=O)(O)O	none (no result: Pin1 inh, PLK1 PBD inh, ASM inhibitor, Tb PFK block)
N#CCCn1cc(C=C2C(=O)NC(=O)NC2=O)c(-c2ccccc2)n1	PLK1 PBD inh 2.7µM, Tb PFK block inconclusive | TbPYK confirm 16µM | TbPYK orthogonal 32µM
CC[n+]1c(/C=C/C=C/c2ccc(N(C)C)cc2)sc2ccccc21	none | TbPYK confirm 32µM | TbPYK orthogonal inactive
CC1CC(OP(O)(=S)c2ccc(N(C)C)cc2NC(=O)c2cccs2)CC(C)(C)C1 (centres undefined)	PLK1 PBD inh 6µM, VDR inhibitor 45µM | TbPYK confirm 28µM | TbPYK orthogonal 28µM
O=C(O)CCn1cc(C=C2C(=O)NC(=S)NC2=O)c(-c2cc3ccccc3oc2=O)n1	PLK1 PBD inh 11µM, VDR inhibitor inconclusive | TbPYK confirm 5.6µM | TbPYK orthogonal 10µM
CC1=NNC(=O)C1Br (centres undefined)	PLK1 PBD inh 9.5µM, VDR inhibitor inconclusive (no result: Tb PFK block, TDP1 inh) | TbPYK confirm 3.2µM | TbPYK orthogonal 5µM
Cc1ccc(O)c(C(=O)c2cc(C(=O)NCc3ccccc3)c(=O)n(Cc3ccccc3)c2)c1	none
COc1ccc(-n2c(/C=C\c3ccccc3F)nc3ccccc3c2=O)cc1OC	none (no result: PLK1 PBD inh, ASM inhibitor, Tb PFK block)
COP(=O)(OC)[C@@H](O)C(Cl)(Cl)Cl	none (no result: Pin1 inh, PLK1 PBD inh, ASM inhibitor, Tb PFK block)

Bioassay records deposited in PubChem by National Center for Advancing Translational Sciences (NCATS).
